Screens deposited in PubChem by National Center for Advancing Translational Sciences (NCATS).
Only some compounds are listed: those with a hit (about 4.7% of all), similar ones and a draw of the others.
TGFb inhibitor: blocks TGF-b signaling; HepG2 CAGA-GFP TGF-b/SMAD3 reporter, GFP fluorescence, 18 h; TGF-beta stimulated, 500 pg/mL final; Potency, µM (titrated, usually from 46.1 µM), usual class: inhibitors; actives 1.2% (n = 410,000); note: nearly all actives have a fitted effect of over 65% in size
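GFP signal (ex488/em500-530) from TGF-beta-stimulated HEPG2 CAGA-GFP cells, 500 pg/mL final, 18 h at 37 degrees C in DMEM plus 1% FBS, normalized to unstimulated and DMSO-stimulated controls.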
ATXN2 expr inh: ATXN2 expression inhibition; AID 1745845; HEK-293 ATXN2-luciferase reporter, luminescence, 24 h; Potency, µM (top dose mostly 57 µM), usual class: inhibitors; actives 0.72% (n = 360,000); note: nearly all actives have a fitted effect of over 55% in size
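qHTS (up to 57 uM final) was run with 24 h compound exposure of reporter cells at 37 °C. Each well was multiplexed: SteadyGlo luminescence measured ATXN2-luciferase expression after a fluorogenic Gly-Phe-AFC viability readout (25 uM final).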
DRD3 agonist: D3 dopamine receptor (human) agonism; D3R DiscoveRx beta-arrestin cells, luminescence, 90 min; max activation, %; actives 0.58% (n = 410,000); AID 652048; in the data active = max activation above about 30%
Target sequence (P35462 whole entry, looked up): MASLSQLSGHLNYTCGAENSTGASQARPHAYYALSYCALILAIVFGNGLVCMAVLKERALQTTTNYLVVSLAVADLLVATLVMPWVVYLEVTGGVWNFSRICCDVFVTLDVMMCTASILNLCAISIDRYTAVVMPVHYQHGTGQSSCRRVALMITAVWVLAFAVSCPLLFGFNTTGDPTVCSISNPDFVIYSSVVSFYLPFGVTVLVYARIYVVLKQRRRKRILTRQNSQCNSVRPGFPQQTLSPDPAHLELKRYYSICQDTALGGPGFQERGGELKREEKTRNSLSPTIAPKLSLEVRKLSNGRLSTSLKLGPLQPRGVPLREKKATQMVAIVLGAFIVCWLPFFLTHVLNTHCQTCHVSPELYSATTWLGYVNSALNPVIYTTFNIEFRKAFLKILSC
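Agonist-mode cell screen: cells plated at 1500/well and incubated overnight at 37 °C, then exposed to library compounds for 90 min at 37 °C. Detection reagent was added for 30–60 min at room temperature, and luminescence was read.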
HepG2 viability: kills HepG2 cells in TGF-b inhibitor counter-screen; HepG2 CAGA-GFP viability, ATP luminescence, 18 h; Potency, µM (doses to about 46.1 µM), most hits filed as cytotoxic; actives 0.76% (n = 410,000)
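HepG2 CAGA-GFP cells (1000/well, DMEM with 1% FBS) received compound, then TGF-beta at 500 pg/mL final, and were incubated 18 hours at 37 degrees C. Viability was read by CellTiter-Glo luminescence. Media-only wells were set as complete cell-killing and DMSO as no toxicity.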
DRD3 antagonist: blocks the human D3 dopamine receptor. P35462. D3R cells, DiscoveRx beta-arrestin luminescence, antagonist mode; hits give low values. max response, negative = inhibition, %. actives 2.5% (n = 360,000); in the data active = max response below about -50%; inconclusive = no clear call, values can overlap the other calls
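Cells plated overnight at 1500 cells/well, then exposed to library compounds with dopamine controls for 90 minutes at 37 degrees C. DiscoveRx reagent added for 30–60 minutes at room temperature; luminescence read, quantitative HTS format.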
S2 tox: cell viability loss in ATXN counter-screen; S2 cells (HEK-293 line with an ATXN2-luciferase reporter) viability, CellTiter-Fluor protease fluorescence, 24 h; Potency, µM (doses to about 56.7 µM), most hits filed as cytotoxic; actives 0.49% (n = 400,000); AID 651635; note: nearly all actives have a fitted effect of over 40% in size
Numbers stand for hits; 0 = inactive; ? = inconclusive; - = no result shown; ! = not confirmed by another sample; [ ] = remark or other dose. Unless noted, calls come from the whole dose curve; as a rule, active = well fitted curve in the direction sought with a large enough effect; inconclusive = small, poorly fitted or top-dose-only effect, or another doubt; inactive = no such curve, though single readings can be large; an effect the other way counts as inactive or inconclusive.

SMILES | TGFb inhibitor | ATXN2 expr inh | DRD3 agonist | HepG2 viability | DRD3 antagonist | S2 tox
Brc1ccc(CNCCCSc2ncccn2)cc1 | 0 | 0 | 0 | 0 | -77 | ?
O=C(O)CCn1cc(/C=C/C(=O)c2ccc(Cl)cc2)c(-c2ccc(Br)cc2)n1 | ? | ? | 0 | 15.8µM | 0 | 0
COc1ccc(C(CNC(=O)c2cccc(S(=O)(=O)Nc3ccc(F)cc3)c2)N2CCCCC2)cc1 (configuration not stated) | ? | 0 | 0 | 0 | -72 | 0
COc1ccc(C)cc1S(=O)(=O)NC(C)c1cnn(-c2ccccn2)c1C (configuration not stated) | 0 | 0 | 0 | 0 | 0 | 0
O=C(N/N=C/c1cc(Br)cc(Br)c1O)c1cccc(S(=O)(=O)N2CCOCC2)c1 | 0 | 0 | 0 | 0 | 0 | 0
O=C(NCC(c1cccnc1)N1CCc2ccccc2C1)C(=O)Nc1ccccc1F (configuration not stated) | 0 | - | 0 | 0 | - | -
c1ccc(COc2ccc(-c3csnn3)cc2)cc1 | 0 | 0 | 0 | 0 | -61 | 0
CCc1cc(C(=O)c2ccc(Br)cc2)c(NC(=O)CN(CC)CC)s1 | 0 | 0 | 0 | 0 | -61.7 | 0
CCOC(=O)C1CCN(C(c2cccc(F)c2)c2c(O)cc(C)n(CCOC)c2=O)CC1 (configuration not stated) | 0 | - | 0 | 0 | - | -
CC(C)=CCc1c2c(c3occ(-c4ccc(O)c(O)c4)c(=O)c3c1O)C=CC(C)(C)O2 | 10µM | 22µM | 0 | 8.9µM | 0 | ?
NS(=O)(=O)c1cccc2c1C(=O)c1cccc(O)c1C2=O | - | 3.1µM | - | - | - | -
CCc1ccc2[nH]c3nc(SCC(=O)NNC(=O)c4ccc(C(C)(C)C)cc4)nnc3c2c1 | 0 | ? | 39 | 0 | 0 | ?
CC(C)(C)c1cc(NCc2ccccn2)n2ncc(-c3ccccc3)c2n1 | 14µM | 0 | 0 | 0 | 0 | 0
O=C(CCn1cnc2ccccc2c1=O)NCc1ccccc1Cl | 0 | 0 | 0 | 0 | - | 0
CC1CCN(CCCNC(=O)c2cc3c(s2)-c2ccccc2OC3)CC1 | ? | ? | 0 | 0 | -83.2 | 0
CCOC(=O)C1=C(c2ccccc2)N=c2s/c(=C\c3ccc(O)cc3)c(=O)n2C1c1cccs1 (configuration not stated) | ? | 28.2µM | 0 | 0 | -56.9 | ?
COc1ccc(C)cc1NC(=O)CN1CCN(c2ccccc2F)CC1 | 0 | 0 | 0 | 0 | -70 | 0
COc1ccc2c(c1)OC(C)CN(CCNC(=O)c1csc(-c3cccs3)n1)C2 (configuration not stated) | - | - | - | - | - | 0
C[C@@H]1CN([C@@H](C)CO)C(=O)Cc2cc(NC(=O)Nc3ccc(F)cc3)ccc2O[C@@H]1CN(C)Cc1ccc(Cl)c(Cl)c1 | ? | ? | 0 | 16µM | ? | ?
CCN(N=O)[C@@H](Cc1ccccc1)CN(N=O)[C@@H](Cc1ccccc1)CN(C)N=O | 0 | 0 | 32 | 0 | 0 | 0
Fc1ccc(C2CCNCC2COc2ccc3c(c2)OCO3)cc1 (configuration not stated) | ? | ? | 0 | 11µM | 0 | ?
O=Cc1cccc(OCc2cn(CC(=O)c3ccc(O)cc3)nn2)c1 | 0 | 0 | 0 | 0 | -52.6 | 0
Clc1ccc(OCCCCSc2ncccn2)cc1 | 0 | 0 | 0 | 0 | 0 | 0
Cc1cccc(NC(=O)c2ccc([N+](=O)[O-])cc2Cl)n1 | 0 | 0 | 0 | 0 | 0 | 0
COc1ccc(OC)c(/C=C2\C=Cc3ccccc32)c1 | ? | - | - | 0 | - | -
SMILES | TGFb inhibitor | ATXN2 expr inh | DRD3 agonist | HepG2 viability | DRD3 antagonist | S2 tox
CN(C)c1ccc(C=c2c3ccccc3n3c2cc(-c2ccc(Cl)cc2)[n+]3C)cc1 | ? | ? | 0 | 0 | 0 | 11µM
COc1cc(OC)cc(C2=Cc3ccc(OC)cc3C(CC(C)=O)N2c2ccc(C#CC3(N)CCCCC3)cc2)c1 (configuration not stated) | - | 0 | 0 | - | 0 | 18µM
CCOCCCn1c(=N)c(C(=O)NCc2cccnc2)cc2c(=O)n3ccccc3nc21 | 0 | 0 | 0 | 0 | - | -
CC(=O)Nc1ccc(/C=N/NS(=O)(=O)c2cc(C)ccc2C)cc1 | 0 | 0 | 0 | 0 | 0 | 0
CCOc1cccc(C2C=C(c3ccc4c(c3)OCO4)NC(c3ccc(F)cc3)N2)c1O (configuration not stated) | ? | - | - | 0 | - | -
CCOC(=O)c1cnc(-c2ccccc2)nc1N1CCOCC1 | 0 | 0 | 0 | 0 | 0 | 0
CCCCNC(=O)c1cc2c(-c3ccc(Cl)cc3)nn(C)c2s1 | 0 | 0 | 0 | 0 | 0 | 0
CS(=O)(=O)c1ccc(C(=O)NC2CCOC2=O)cc1 (configuration not stated) | 0 | 0 | 32 | 0 | 0 | 0
Cc1ccc(S(=O)(=O)c2ccc([N+](=O)[O-])o2)cc1 | 10µM | 6.7µM | 0 | 0 | -111 | 11µM
NC(=S)N1OC[C@@H]2COc3ccc4ccccc4c3[C@@H]21 | ? | 14µM | 0 | 0 | 0 | 0
CCCCNc1c(-c2cccc(-c3ccc(OC)cc3)c2)nc2cc(C)ccn12 | ? | ? | 0 | 0 | 0 | ?
CC1=C(c2ccc(C)c(C)c2)S(=O)(=O)N=C1N1CCC(C(=O)NC(C)c2ccccc2)CC1 (configuration not stated) | 0 | 0 | 0 | 0 | - | 0
COc1cccc(CNC(=O)c2cnn(-c3ncc4c(n3)-c3ccccc3CCC4)c2C)c1OC | - | - | - | - | - | 0
CC(C)CNc1ncnc2nc[nH]c12 | 0 | - | - | 0 | - | -
O=C(NCCC(=O)N1CCN(Cc2c(F)cccc2Cl)CC1)c1ccc(Cl)cc1 | ? | 0 | 64.6 | 0 | 0 | 0
COC(=O)c1c(SCC(=O)Nc2cc(C)cc(C)c2)[nH]c2ccccc2c1=O | 13µM | ? | 0 | 10µM | - | 0
COc1cccc(NC(=O)N(CCCN2CCOCC2)C(C)c2cc3cccc(OC)c3o2)c1 (configuration not stated) | 0 | 0 | 0 | 0 | ? | ?
Cc1cccc(N2CCN(Cc3ccc(Br)o3)CC2)c1C | ? | 0 | 0 | 0 | -56 | 0
CC(C)c1ccc(NC(=O)c2cc3c([nH]c2=O)CC(C)(C)CC3=O)cc1 | 0 | - | - | 0 | - | -
COc1ccc(O)c(/C=N/NC(=O)c2ccc(OCc3cccc(Br)c3)cc2)c1 | 0 | 3.2µM | 0 | 0 | 0 | ?
COc1ccc(OC)c(CN2CCN(C(=O)c3ccco3)CC2)c1 | 0 | 0 | 0 | 0 | 0 | 0
Oc1ccc(/C=N/n2cc(-c3ccccc3)[nH]c2=S)cc1 | 0 | 0 | 0 | 0 | 0 | 0
CC(C)(C)c1ccc(CN2N=Nc3ccccc3S2(=O)=O)cc1 | 0 | ? | 0 | 0 | -93 | -
Fc1ccc(Nc2cncc(-c3ccsc3)c2)cc1Cl | ? | 0 | 0 | 0 | -52 | ?
Cc1c(C(=O)N2CCCC(c3ccccc3)C2)sc2ncnc(NCCc3ccccn3)c12 (configuration not stated) | - | - | - | - | - | 0
COc1ccc(C(=O)c2oc3ccccc3c2NC(=O)COc2c(C)cc(C)cc2C)cc1 | 0 | 0 | 0 | 0 | - | 0
COc1cccc(C(=O)N2CCc3c(C(=O)NC(C)c4ccco4)c(OC)cc(=O)n3CC2)c1OC (configuration not stated) | - | - | - | - | - | 0
CC1CCC(NC(=O)CCC(=O)N2CC(C)Oc3ccccc32)CC1 (configuration not stated) | 0 | 0 | 0 | 0 | -92 | 0
